Test results taken from PubChem BioAssay AID2405 (Southern Research Specialized Biocontainment Screening …, 2010).

Experiment: RSV cytopathic effect inhibition in HEp-2 – cell-based, probe candidates (AID 2405)
Conditions: HEp-2 cells, hits give high values; at 100 µM unless noted; call rule not given here

Maximum inhibition, inactive:
COc1ccc(Cn2nc(C)cc2OC(=O)c2c(F)ccc(C)c2F)cc1 1.16% [at 50 µM]
COc1ccc(Cn2nc(C)cc2OC(=O)c2ccccc2)cc1 0.91% [at 25 µM]
OC1c2c(F)cccc2N=C2CCCCN21 (configuration not stated) 1.55% [at 12.5 µM]
O=C(CSc1nc2ccccc2c(=O)n1-c1ccccc1)Nc1ccc2c(c1)CCC2 18.8% [at 12.5 µM]
O=C(CSc1nc2ccccc2c(=O)n1-c1ccc(F)cc1F)Nc1ccc(N2CCOCC2)cc1 1.49%
COc1ccc(-c2csc(NC(=O)c3ccccc3F)n2)cc1 1.37%
Cc1cccc2c1-c1sc(C(=O)NCCCN3CCCC(C)C3)cc1CO2 (configuration not stated) 1.01% [at 0.78 µM]
Cc1cccc2c1-c1sc(C(=O)NCCCN3CCC(C)CC3)cc1CO2 0.67% [at 0.2 µM]
COc1cccc(-n2c(SCC(=O)Nc3ccc4c(c3)CCC4)nc3ccccc3c2=O)c1 8.16%
COc1ccc(-c2csc(N(CCCN(C)C)C(=O)c3ccccc3F)n2)cc1 5.17%
COc1ccc(-c2csc(N(CCCN(C)C)C(=O)c3ccccc3Cl)n2)cc1 0.91% [at 6.25 µM]
OC1c2cc(Br)ccc2N=C2CCCCN21 (configuration not stated) 6.83%
CCOC(=O)C1(Cc2ccccc2C(F)(F)F)CCN(C2CCN(C(C)C)CC2)CC1 0.09% [at 0.2 µM]
O=C(CSc1nc2ccccc2c(=O)n1-c1ccc(F)cc1)Nc1cccc2ccccc12 16.6%
Cc1cc(OC(=O)c2c(F)cccc2F)n(Cc2ccccc2)n1 0.49% [at 3.13 µM]
CCCN1CCN(CCCNC(=O)c2cc3c(s2)-c2c(C)cccc2OC3)CC1 0.38% [at 0.2 µM]
OC1c2cc(Cl)cc(Cl)c2N=C2CCCN21 (configuration not stated) 4.35%
O=c1c2cc(Cl)cc(Cl)c2nc2n1CCC2 5.87%
O=C(Nc1nc(-c2ccc(Cl)cc2)cs1)c1ccc(I)cc1 1.55% [at 25 µM]
CCN(CC)CCCNC(=S)N1CCN(c2nc(-c3ccccc3)cs2)CC1 1.02% [at 0.2 µM]
O=c1c2cc([N+](=O)[O-])ccc2nc2n1CCC2 1.3%
Brc1ccc2c(c1)CN1CCCC1=N2 25.2% [at 50 µM]
COc1ccc(NC(=O)CSc2nc3ccccc3c(=O)n2-c2ccc(F)cc2)cc1 18.6%
CN(C)CCCNC(=S)N1CCN(c2nc(-c3ccccc3)cs2)CC1 5.31% [at 25 µM]
Cc1cccc2c(=O)n(-c3ccccc3)c(SCC(=O)Nc3ccc4c(c3)CCC4)nc12 5.23% [at 12.5 µM]
CC(=O)Nc1ccc2nc3n(c(=O)c2c1)CCC3 1.57% [at 50 µM]
O=C(Nc1nc(-c2ccc(Cl)cc2)cs1)c1ccc(Cl)cc1 2.44%
